Assay [1] in a line: qHTS assay to identify small molecule antagonists of the vitamin D receptor (VDR) signaling pathway - cell viability counter screen (AID 743225). Further: nearly all actives have a fitted effect of over 50% in size. The essentials: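 Luminescent cell viability (CellTiter-Glo) in VDR-bla HEK 293T cells after 16 h compound exposure at 37C in the presence of 3 nM final 1-alpha,25-dihydroxy vitamin D3.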
A general note: qHTS replaces the single test concentration by a dilution series.

Assay [2] in a line: qHTS assay to identify small molecule agonists of the NFkB signaling pathway - cell viability counter screen (AID 1159515; calls by dose curve; further: nearly all actives have a fitted effect of over 55% in size; further: potency means the concentration at half of the fitted maximal effect). The method in brief: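 Viability in NFkB-bla ME-180 cells was measured by CellTiter-Glo luminescence, 30 min room temperature, in wells already treated 5 hr with compounds and read for reporter FRET.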
The nature of assay [3]: qHTS assay to identify small molecule antagonists of the retinoid-related orphan receptor gamma (ROR-gamma) signaling pathway - cell viability counter screen (AID 1159520). Further: nearly all actives have a fitted effect of over 50% in size. The essentials:
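Tet-on ROR gamma CHO cells were given compounds for 2 hr, then doxycycline hyclate at 1 uM final, and incubated 16 hr at 37 C. Viability was measured as ATP content by CellTiter-Glo luminescence.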

Assay [4] addresses Nuclear receptor ROR-gamma (Homo sapiens) (UniProt P51449). Nature of the assay: qHTS assay to identify small molecule antagonists of the retinoid-related orphan receptor gamma (ROR-gamma) signaling pathway (AID 1159521; further: nearly all actives have a fitted effect of over 50% in size; further: potency means the concentration at half of the fitted maximal effect). The method in brief: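 CHO cells expressing RORγ under a TET-on promoter, luciferase under RORE control. Dox 1 uM final, 16 h; compounds added 2 h prior. Luminescence decrease measured.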

The nature of assay [5]: qHTS assay to identify small molecule agonists of the AP-1 signaling pathway - cell viability counter screen (AID 1159525; calls by dose curve; further: nearly all actives have a fitted effect of over 55% in size; further: potency means the concentration at half of the fitted maximal effect). The method in brief:
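AP-1-bla ME-180 cells in Opti-MEM with 0.5% dialyzed FBS, compound exposure 5 h at 37 C in 15-point titration. Viability read in the same wells as ATP content by CellTiter-Glo luminescence, normalised to tetra-n-octylammonium bromide and DMSO controls.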

Assay [6] in a line: qHTS assay to identify small molecule agonists of the AP-1 signaling pathway (AID 1159526; calls by dose curve).
Assay [7] can be described thus: qHTS assay to identify small molecule antagonists of the retinoid acid receptor (RAR) signaling pathway - cell viability counter screen (AID 1159551). Further: nearly all actives have a fitted effect of over 35% in size. Further: potency means the concentration at half of the fitted maximal effect. The essentials:
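Following overnight attachment, C3RL4 reporter cells received DMSO-dissolved compounds and then retinol (1 uM final). Six hours later at 37 C, ATP content was measured by CellTiter-Glo luminescence.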

Assay [8] can be described thus: qHTS assay to identify small molecule agonists of the retinoic acid receptor (RAR) signaling pathway (AID 1159553). The essentials:
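Cell line C3RL4, RARE luciferase reporter. Treatment: compounds in DMSO, 6 hr, 37 C, 5% CO2, after overnight plating. Detection: luminescence, 30 min RT after reagent.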

Assay [9] in a line: qHTS assay to identify small molecule agonists of the endoplasmic reticulum stress response signaling pathway - cell viability counter screen (AID 1159517; calls by dose curve; further: nearly all actives have a fitted effect of over 50% in size; further: potency means the concentration at half of the fitted maximal effect). The method in brief: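 ESRE-bla HeLa cells, 1,500 per well, seeded overnight then treated with compounds for 5 hr at 37 C. After the beta-lactamase read, viability in the same wells is measured by CellTiter-Glo luminescence after 30 min at room temperature.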

Assay [10] in a line: qHTS assay to identify small molecule agonists of the RXR signaling pathway - cell viability counter screen (AID 1159529). Further: nearly all actives have a fitted effect of over 50% in size. Further: potency means the concentration at half of the fitted maximal effect. The essentials: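 Same-well viability check after the LiveBLAzer FRET read: CellTiter-Glo added, luminescence measured after 30 min at room temperature. Reporter HEK 293T cells had been treated with compounds for 16 hr following a 5 hr preincubation.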
Assay [11] can be described thus: qHTS assay to identify small molecule antagonists of the retinoic acid receptor (RAR) signaling pathway (AID 1159552; further: nearly all actives have a fitted effect of over 50% in size; further: potency means the concentration at half of the fitted maximal effect). The method in brief: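 Readout: luciferase luminescence, 30 min post-reagent at RT. Setup: C3RL4 RARE reporter cells, compounds plus retinol 1 uM final, 6 hr incubation at 37 C and 5% CO2.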
Assay [12] in a line: qHTS assay to identify small molecule agonists of the vitamin D receptor (VDR) signaling pathway - cell viability counter screen (AID 743224). Further: nearly all actives have a fitted effect of over 50% in size. Further: potency means the concentration at half of the fitted maximal effect. The method in brief:
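VDR-bla cell line, quantitative HTS format; 16 h compound incubation (37C, 5% CO2); ATP-based CellTiter-Glo luminescence measured in the reporter assay wells.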

In assay [13] the target is Retinoic acid receptor RXR-alpha (Homo sapiens) (UniProt P19793). The assay is described as follows: qHTS assay to identify small molecule agonists of the RXR signaling pathway (AID 1159527; calls by dose curve; further: nearly all actives have a fitted effect of over 35% in size). The essentials: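 Beta-lactamase reporter assay, agonist format. Engineered HEK 293T line, charcoal-stripped FBS at 2%, overnight (16 hr) exposure, fluorescence at 460 and 530 nm after 405 nm excitation.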

A short description of assay [14]: qHTS assay to identify small molecule antagonists of the estrogen related receptor signaling pathway with the pleiotropic PPARgamma coactivator (PGC) cell viability counter screen (AID 1224822;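 further: potency means the concentration at half of the fitted maximal effect; viability read after 17.5 h compound exposure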). The essentials:
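qHTS format, DMSO compound stocks pin-transferred onto PGC/ERR cells 6 h after plating; 17.5 h exposure at 37 C, then CellTiter-Fluor fluorescence.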

Records with an inconclusive call do not appear. Active and inactive are the calls of the source. Unless noted, the call rests on the fitted dose curve; in most records, active means well fitted curve in the direction sought with a large enough effect in the repeat runs; inconclusive means weak or mixed curves; inactive means no such curve, though single readings can be large; an effect the other way counts as inactive or inconclusive.

Sequence of Retinoic acid receptor RXR-alpha (Homo sapiens) (P19793 whole entry, looked up): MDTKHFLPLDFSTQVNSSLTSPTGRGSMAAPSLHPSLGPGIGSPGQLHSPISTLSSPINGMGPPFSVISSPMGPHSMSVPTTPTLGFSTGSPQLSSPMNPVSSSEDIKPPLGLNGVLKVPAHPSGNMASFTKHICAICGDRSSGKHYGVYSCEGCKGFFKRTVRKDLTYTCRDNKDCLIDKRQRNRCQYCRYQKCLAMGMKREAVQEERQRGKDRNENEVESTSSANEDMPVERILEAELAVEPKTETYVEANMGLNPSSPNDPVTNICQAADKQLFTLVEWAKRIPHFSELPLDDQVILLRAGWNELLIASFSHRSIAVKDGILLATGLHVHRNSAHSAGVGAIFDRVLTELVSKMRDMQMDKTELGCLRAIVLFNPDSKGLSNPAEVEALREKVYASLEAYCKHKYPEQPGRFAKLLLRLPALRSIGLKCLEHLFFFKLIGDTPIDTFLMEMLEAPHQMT

For the molecule `CCCCCCC[N+](CC)(CC)CCCCc1ccc(Cl)cc1`, the Potency entry in [1], in assay [2], in assay [3], in assay [4], in assay [5] and in assay [6] was “inactive” throughout. For the same molecule, the Potency entry in assay [7] and in [8] was “inactive” in each case.

As to `O=c1c(-c2ccccc2)c1-c1ccccc1`, the Potency result in [2], in [9] and in assay [8] was “inactive” throughout. The Potency in assay [4] was 18.8 µM (active); in [10], 6.01 µM (active); in [11], 4.22 µM (active).

Take `CC(C)(C)NC(=O)[C@@H]1C[C@@H]2CCCC[C@@H]2CN1C[C@@H](O)[C@H](Cc1ccccc1)NC(=O)[C@H](CC(N)=O)NC(=O)c1ccc2ccccc2n1`: the Potency was 44.2 µM (active) in assay [12]; 55.7 µM (active) in assay [2]; 49.6 µM (active) in [9]; 55.2 µM (active) in assay [4]; 24.9 µM (active) in assay [10]; 55.2 µM (active) in [11].

For the molecule `ON=C1CCCC1`, the Potency result in [1], in [2], in assay [9], in assay [5], in [6] and in assay [13] was “inactive” in each case. Also, the Potency entry in assay [7], in assay [11] and in assay [8] was “inactive” each time.

Turning to `Nc1ccccc1O`, the Potency entry in [12], in assay [1], in assay [3], in [4], in [13] and in assay [10] was “inactive” throughout. Further, the Potency entry in assay [7] and in assay [11] was “inactive” each time. The Potency in [2] is 38.4 µM (active); in assay [5] it was 15.3 µM (active).

On to `CCN(C(=O)c1cc(C)cc(OC[C@H](C)Nc2ccncc2)c1)C(C)C`, for which the Potency entry in assay [12], in assay [1], in assay [2], in [3], in [4] and in [5] was “inactive” throughout. Moreover, the Potency entry in assay [10], in assay [7], in assay [11] and in [8] was “inactive” each time.

As for `c1cc(C(c2ccc(OCC3CO3)cc2)c2ccc(OCC3CO3)cc2)ccc1OCC1CO1` (stereo unspecified), the Potency entry in [2], in assay [9], in [5] and in assay [7] was “inactive” in each case.

As to `CCN(Cc1cccnc1)C(=O)c1cccc(Cl)c1[C@]1(C)C(=O)N(Cc2ccc(OC)cc2OC)c2ccc(Cl)cc21`, the Potency entry in assay [2], in assay [9], in assay [5] and in assay [7] was “inactive” each time. In addition, the Potency in [4] is 9.05 µM (active).

As for `CCN(CC)CCNC(=O)c1c(C)[nH]c(/C=C2\C(=O)Nc3ccc(F)cc32)c1C`, the Potency in assay [12] is 29.8 µM (active); in assay [9], 7.56 µM (active); in assay [10], 7.56 µM (active); in assay [7], 33.5 µM (active); in assay [11], 26.6 µM (active); in assay [14], 8.74 µM (active). Moreover, the Potency entry in [2], in assay [5] and in assay [6] was “inactive” in each case.

On to `N/C(=N\N=C\c1ccc(Cl)cc1)N/N=C/c1ccc(Cl)cc1`, for which the Potency was 26.6 µM (active) in assay [12]; 13.4 µM (active) in [2]; 23.9 µM (active) in [9]; 13.4 µM (active) in assay [5]; 19 µM (active) in assay [10]. Further, in [8], the Potency entry is “inactive”.

For `CN(C/C=C/C#CC(C)(C)C)Cc1cccc2ccccc12`, the Potency result in assay [1], in assay [9], in [4], in [5], in assay [7] and in assay [8] was “inactive” throughout. The Potency in assay [2] is 21.3 µM (active); in assay [10], 7.56 µM (active).

The values above are taken from PubChem BioAssay (Tox21).
